From PubChem BioAssay
BoNT A protease – blocks Botulinum neurotoxin A light chain protease | multiplex microsphere protease substrate cleavage, flow cytometry | inhibition, % at 10 µM | actives 0.17% (n = 360,000) | AID 588499; also: plate controls were buffer without enzyme for full effect and enzyme alone for no effect
Anthrax LF prot – blocks Bacillus anthracis lethal factor protease; inhibition, % at 10 µM; multiplex microsphere protease cleavage assay, LF; actives 0.12% (n = 360,000); P15917; also: plate controls were buffer without enzyme for full effect and enzyme alone for no effect
BoNT-F LC inh – inhibitors of Botulinum neurotoxin F light chain protease | Multiplex microsphere protease cleavage assay, flow cytometry | inhibition, % at 10 µM | actives 0.22% (n = 360,000) | AID 588497; in the data active = inhibition above about 35%, passing the limit was not always enough; inconclusive = no clear call, values can overlap the other calls; also: plate controls were buffer without enzyme for full effect and enzyme alone for no effect
Autofluor counter – flagged as autofluorescent in microsphere protease counterscreen; compound autofluorescence counterscreen, microsphere flow cytometry; active compounds read high; fluorescence intensity (concentration not given with the values); actives 3.1% (n = 360,000); AID 624483; in the data active = fluorescence intensity above about 16000; inconclusive = no clear call, values can overlap the other calls
Starred values were filed as active, the others as inactive; ? = inconclusive. An excerpt weighted towards active compounds, which were near 3.5% of everything screened. Rule as the data show it, unless noted: active = inhibition above about 30%; inconclusive = no clear call, values can overlap the other calls; inactive = below that.

SMILES	BoNT A protease	Anthrax LF prot	BoNT-F LC inh	Autofluor counter
COc1ccc(Cc2c(O)nc[nH]c2=O)cc1	?	2	-5	16832*
O=C(NCc1ccccn1)Nc1ccc2c(c1)OCO2	-3	-2	0	17706*
CCOc1ccccc1NC(=O)NC1(C(=O)NCc2cccnc2)CCCCC1	-2	2	-25	4051
O=C(CSC1=NS(=O)(=O)c2ccccc2N1)Nc1ccccc1F	0	0	12	4073
CCCc1ncc(C(=O)c2ccc(OC)cc2)n1C	-3	-1	-5	24262*
Clc1ncccc1-c1nc2ccccc2n1Cc1ccccc1	?	3	3	20310*
O=C(Nc1ccccc1C(=O)N1CCOCC1)c1noc2c1CCCC2	0	-6	2	9571
O=C(Nc1ccc2c(c1)OCO2)c1c(F)c(F)c(F)c(F)c1F	10	0	15	18127*
Cc1cc2nc(NC(=O)C3(C)CCN(C)C3)[nH]c2cc1C (configuration not stated)	0	-3	-6	2887
Cc1ccc(NC(=O)CNc2ccc(OC(C)C)cc2)c(C)c1	3	-8	-20	19175*
CC(C)(C)c1csc(SCC(=O)Nc2ccc(Cl)cn2)n1	2	-8	1	18967*
CCC(C(=O)NC1CCCCC1)N(Cc1cccs1)C(=O)CCC(=O)Nc1cc(C)on1 (configuration not stated)	-1	-1	-2	3622
Cc1c(NC(=O)/C=C/c2cccs2)c(=O)n(-c2ccccc2)n1C	0	0	-1	22938*
O=C(NCCc1ccccc1)C1Cc2c(-c3ccc4c(c3)OCO4)ccnc2O1 (configuration not stated)	0	1	-9	2992
CCOC(=O)C1(C)CCN1C(=O)c1ccc(C)cc1 (configuration not stated)	0	-3	-6	3504
CC1Oc2ccccc2N(CC(=O)c2cccc(Cl)c2)C1=O (configuration not stated)	12	-12	13	19669*
CC(=O)Nc1ccc(C(=O)CSc2nc3ccccc3n2CC(=O)N2CCCC2)cc1	0	-1	-4	16357*
CC1(C)Cc2c(sc3nc[nH]c(=O)c23)CO1	0	-2	-2	2432
O=c1c2cccnc2nc2n1CCCCC2	-1	1	-4	3152
CN(C)c1ccc(-c2ccnc3c2CC(C)(C(=O)NCC2CCOCC2)O3)cc1 (configuration not stated)	0	-1	-3	3776
CC1(NC(=O)N2CCCCC2)CCS(=O)(=O)C1 (configuration not stated)	2	-1	3	22585*
Clc1ccc(CN2CCN(c3ncnc4scc(-c5cccs5)c34)CC2)cc1	-2	15	-10	?
CC1CCN(C(=O)c2cc3c(=O)n4ccccc4nc3s2)CC1	2	3	8	5521
CCCS(=O)(=O)NC(=O)C1(C)CCCN(C(=O)c2c(-c3ccccc3)noc2C)C1 (configuration not stated)	0	-2	0	4018
CCCC(=O)Nc1c(-c2ccccc2)[nH][nH]c1=O	0	-6	-4	6413
SMILES	BoNT A protease	Anthrax LF prot	BoNT-F LC inh	Autofluor counter
FC(F)(F)c1cnc(Sc2nnc(-c3cccs3)n2CC2CCCO2)c(Cl)c1 (configuration not stated)	1	0	1	20185*
Cn1ncc([N+](=O)[O-])c1C(=O)Nc1ccccc1C#N	0	-9	-6	4016
CCCCn1nc(C(=O)N(C)C2CCCCC2)c2ccccc2c1=O	-2	-2	-7	9223
COc1ccc(CNC(=O)c2noc3c2CCCCC3)cc1	-1	-4	-2	21035*
CCn1cnc2cc(NCc3cccc(OC)c3O)ccc21	-2	-8	-20	7113
Cc1ccc(NC(=O)C2C(C(=O)O)C3C=CC2C32CC2)cc1 (configuration not stated)	0	-9	1	19275*
COC(=O)C1C(c2ccccc2)C(C(=O)N2CCOCC2)C1c1ccccc1 (configuration not stated)	?	-2	-1	22025*
CSc1nc2ccccc2n1C(=O)Oc1ccccc1	2	1	6	20058*
CC(=O)NC(=O)NC1CSCC1OC(C)=O (configuration not stated)	?	-2	-4	23409*
Cc1c(Cl)c(C(=O)NC2C3CC4CC(C3)CC2C4)nn1C (configuration not stated)	?	-5	0	21785*
O=C1Nc2ccccc2/C1=C/c1ccccc1F	-2	0	1	3986
COc1ccc(OCc2nn3c(Cn4cnc5ccccc54)nnc3s2)cc1	-2	-5	-2	16600*
O=C(NCc1ccc2c(c1)OCO2)C1CCN(c2ccc(S(=O)(=O)N3CCCC3)cc2)CC1	-1	-2	-4	19826*
Nc1cc(=O)nc(SCC(=O)N(C2CCCCC2)C2CCCCC2)n1-c1ccccc1	?	1	-3	16646*
COc1ccc(/C=C2/SC(=S)N(CCC(=O)O)C2=O)cc1	-2	-2	-1	21113*
Cn1nnnc1SCc1c(F)cccc1F	3	-8	6	21178*
COc1cccc(-c2[nH]nc3c2C(c2ccoc2)C(C#N)=C(N)O3)c1 (configuration not stated)	?	0	2	21204*
CCOc1ccc(C2CC(c3ccccc3)Nc3nc(N)nn32)cc1 (configuration not stated)	?	3	5	18914*
NC(=O)c1ccsc1NC(=O)C1CCCN1S(=O)(=O)c1ccc(Cl)cc1 (configuration not stated)	0	-1	0	20384*
Cc1ccc(CN2C(=O)c3ccccc3C2c2nnnn2-c2c(C)cccc2C)cc1 (configuration not stated)	0	-5	-4	4180
Cc1nnc2n(-c3ccccc3)c(=O)c3c4c(sc3n12)CC(C)CC4 (configuration not stated)	3	3	2	18626*
CC(=O)NCCNc1nc2cc(-c3ccc(Cl)cc3C)sc2c(=O)n1C	0	-4	-1	3705
Cc1ccc(S(=O)(=O)N2C[C@H]3C(=O)C[C@@H]4C(=O)N(c5ccccc5)C(=O)[C@@H]4[C@@H]3C[C@H]2c2cccs2)cc1	0	2	2	6329
COc1ccc(NC(=O)C(OC(=O)c2cnccn2)c2ccccc2)cc1Cl (configuration not stated)	1	-5	-2	5604
COC(=O)C1CCN(C(=O)c2ccccc2Oc2ccccc2)CC1	2	-4	1	20014*
SMILES	BoNT A protease	Anthrax LF prot	BoNT-F LC inh	Autofluor counter
Cn1c(CN2CCCCC2)nc2cc(NC(=O)c3cccc(Br)c3)ccc21	1	1	-8	8491
C=CCn1c(N)c(C(=O)NCc2ccco2)sc1=S	-2	-6	-3	21000*
CC1(C)Cc2c(cnn2-c2ccccc2)C(NC(=O)CCN2CCCC2=O)C1 (configuration not stated)	-2	-2	-4	4359
O=C(CCN1C(=O)COc2ccccc21)NCc1ccco1	-2	-3	-12	10601
O=C(Nc1ccn(Cc2c(F)c(F)c(F)c(F)c2F)n1)c1ccc(COc2ccccc2Cl)cc1	-4	-3	-8	25404*
Nc1c(C(=O)c2ccccc2)oc2ccccc12	-1	-2	7	3626
Cc1nc2ccccc2cc1C(=O)N/N=C/c1ccco1	0	-4	-8	2561
CC(=O)N1CCN(C(=O)c2cccc(NS(=O)(=O)c3ccc(Br)cc3)c2)CC1	0	-7	-7	6216
